Data from the supplement of paper PMC11732987, “Enantioselective OTUD7B fragment discovery through chemoproteomics screening and high-throughput optimisation” (Communications Chemistry, 2025).

Legend:
Assay in all cases: log2 ratio of Biotin-Ahx-Ub-VS probe labelling (fragment/DMSO); higher = less target engagement (more negative = stronger competition), active = hit call of the paper (q ≤ 0.05, log2 ratio ≤ -1)
Details in all cases: compound concentration: 200 uM; treatment time: 3 h
USP42 = target: T1, USP42 (UniProt Q9H9J4)
T1 sequence (whole entry): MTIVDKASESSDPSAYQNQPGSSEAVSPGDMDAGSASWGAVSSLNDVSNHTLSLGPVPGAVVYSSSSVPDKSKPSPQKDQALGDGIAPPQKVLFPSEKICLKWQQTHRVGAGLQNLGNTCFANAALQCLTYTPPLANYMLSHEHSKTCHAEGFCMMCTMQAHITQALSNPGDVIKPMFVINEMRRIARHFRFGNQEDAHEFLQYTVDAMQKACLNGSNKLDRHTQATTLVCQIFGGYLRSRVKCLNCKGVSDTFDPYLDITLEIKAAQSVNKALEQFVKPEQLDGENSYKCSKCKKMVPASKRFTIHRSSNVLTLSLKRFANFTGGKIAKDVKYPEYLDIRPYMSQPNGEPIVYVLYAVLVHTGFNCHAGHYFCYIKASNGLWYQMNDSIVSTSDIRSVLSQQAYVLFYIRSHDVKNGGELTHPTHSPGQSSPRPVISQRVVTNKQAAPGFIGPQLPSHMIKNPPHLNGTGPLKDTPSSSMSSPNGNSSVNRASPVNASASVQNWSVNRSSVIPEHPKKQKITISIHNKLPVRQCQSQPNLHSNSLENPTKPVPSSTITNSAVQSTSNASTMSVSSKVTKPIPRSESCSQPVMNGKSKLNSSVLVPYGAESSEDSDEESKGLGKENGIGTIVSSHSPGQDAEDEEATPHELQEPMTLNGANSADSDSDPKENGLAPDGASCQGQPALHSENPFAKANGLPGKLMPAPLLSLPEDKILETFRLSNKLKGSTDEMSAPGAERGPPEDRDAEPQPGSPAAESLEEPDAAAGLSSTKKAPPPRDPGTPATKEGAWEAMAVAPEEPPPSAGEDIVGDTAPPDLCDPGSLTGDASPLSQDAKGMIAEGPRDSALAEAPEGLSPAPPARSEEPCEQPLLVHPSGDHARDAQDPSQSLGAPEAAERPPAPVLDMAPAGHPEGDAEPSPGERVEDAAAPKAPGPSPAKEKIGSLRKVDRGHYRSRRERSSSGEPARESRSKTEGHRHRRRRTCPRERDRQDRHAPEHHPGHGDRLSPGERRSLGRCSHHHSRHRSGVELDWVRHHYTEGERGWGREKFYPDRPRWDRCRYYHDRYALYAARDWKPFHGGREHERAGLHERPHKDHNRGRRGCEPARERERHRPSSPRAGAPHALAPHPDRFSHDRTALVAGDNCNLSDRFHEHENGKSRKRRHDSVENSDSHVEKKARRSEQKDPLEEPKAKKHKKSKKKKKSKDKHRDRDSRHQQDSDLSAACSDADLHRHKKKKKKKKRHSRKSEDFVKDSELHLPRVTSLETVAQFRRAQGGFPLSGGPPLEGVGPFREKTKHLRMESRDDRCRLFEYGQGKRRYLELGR
Procedure, shortened: (§1)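 HEK293T lysate (495 µg per sample, in Tris/CHAPS/IGEPAL buffer with protease inhibitors) was exposed in triplicate for 3 h to fragment at 200 µM or to vehicle, then to Biotin-Ahx-Ub-VS at 0.5 µM final for 1 h. Labelled DUBs were enriched on NeutrAvidin, digested with LysC and trypsin, and analysed by diaPASEF LC-MS/MS. Spectronaut label-free quantities were normalised to the global median, and values are average log2 ratios of fragment over vehicle from an unpaired t-test. Only proteins with ≥2 unique peptides were used.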

USP46 = USP46 (UniProt P62068)
Procedure, shortened: as §1

USP47 = target: T2, USP47 (UniProt Q96K76)
T2 sequence (whole entry): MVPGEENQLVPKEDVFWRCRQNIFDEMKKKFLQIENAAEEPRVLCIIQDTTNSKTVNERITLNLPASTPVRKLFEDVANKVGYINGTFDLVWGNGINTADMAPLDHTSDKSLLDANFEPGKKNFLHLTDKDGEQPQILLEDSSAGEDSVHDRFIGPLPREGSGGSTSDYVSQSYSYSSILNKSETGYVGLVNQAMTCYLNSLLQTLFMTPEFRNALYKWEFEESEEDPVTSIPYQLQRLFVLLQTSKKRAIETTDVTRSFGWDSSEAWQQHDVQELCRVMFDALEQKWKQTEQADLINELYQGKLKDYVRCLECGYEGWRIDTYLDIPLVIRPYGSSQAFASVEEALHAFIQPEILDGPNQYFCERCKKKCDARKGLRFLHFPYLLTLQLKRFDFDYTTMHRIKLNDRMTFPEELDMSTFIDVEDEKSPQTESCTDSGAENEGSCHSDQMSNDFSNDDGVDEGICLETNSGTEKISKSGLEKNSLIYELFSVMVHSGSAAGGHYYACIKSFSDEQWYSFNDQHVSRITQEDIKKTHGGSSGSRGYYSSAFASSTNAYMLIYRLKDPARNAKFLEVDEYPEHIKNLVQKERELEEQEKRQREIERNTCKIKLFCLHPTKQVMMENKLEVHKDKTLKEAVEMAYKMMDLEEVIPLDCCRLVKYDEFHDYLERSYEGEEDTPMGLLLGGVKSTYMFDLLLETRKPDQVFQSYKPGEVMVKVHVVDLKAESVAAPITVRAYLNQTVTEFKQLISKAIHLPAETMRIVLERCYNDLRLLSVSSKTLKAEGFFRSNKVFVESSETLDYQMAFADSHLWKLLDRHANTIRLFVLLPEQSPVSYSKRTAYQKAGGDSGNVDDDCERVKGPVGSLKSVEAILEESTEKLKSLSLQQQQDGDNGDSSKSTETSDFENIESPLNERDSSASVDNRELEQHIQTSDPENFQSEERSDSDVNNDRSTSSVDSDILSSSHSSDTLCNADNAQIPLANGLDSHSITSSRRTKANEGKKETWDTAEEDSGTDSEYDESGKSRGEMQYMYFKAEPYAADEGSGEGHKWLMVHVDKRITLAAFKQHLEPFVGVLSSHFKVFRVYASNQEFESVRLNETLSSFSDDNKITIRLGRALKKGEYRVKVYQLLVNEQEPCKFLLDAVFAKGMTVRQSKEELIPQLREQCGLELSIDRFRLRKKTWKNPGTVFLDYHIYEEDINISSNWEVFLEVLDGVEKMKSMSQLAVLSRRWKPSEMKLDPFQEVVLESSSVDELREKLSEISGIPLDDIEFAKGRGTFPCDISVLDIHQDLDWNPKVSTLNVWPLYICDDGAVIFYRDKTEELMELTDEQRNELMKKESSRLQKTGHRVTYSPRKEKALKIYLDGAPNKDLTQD
Procedure, shortened: as §1

USP48 = target: T3, USP48 (UniProt Q86UV5)
T3 sequence (whole entry): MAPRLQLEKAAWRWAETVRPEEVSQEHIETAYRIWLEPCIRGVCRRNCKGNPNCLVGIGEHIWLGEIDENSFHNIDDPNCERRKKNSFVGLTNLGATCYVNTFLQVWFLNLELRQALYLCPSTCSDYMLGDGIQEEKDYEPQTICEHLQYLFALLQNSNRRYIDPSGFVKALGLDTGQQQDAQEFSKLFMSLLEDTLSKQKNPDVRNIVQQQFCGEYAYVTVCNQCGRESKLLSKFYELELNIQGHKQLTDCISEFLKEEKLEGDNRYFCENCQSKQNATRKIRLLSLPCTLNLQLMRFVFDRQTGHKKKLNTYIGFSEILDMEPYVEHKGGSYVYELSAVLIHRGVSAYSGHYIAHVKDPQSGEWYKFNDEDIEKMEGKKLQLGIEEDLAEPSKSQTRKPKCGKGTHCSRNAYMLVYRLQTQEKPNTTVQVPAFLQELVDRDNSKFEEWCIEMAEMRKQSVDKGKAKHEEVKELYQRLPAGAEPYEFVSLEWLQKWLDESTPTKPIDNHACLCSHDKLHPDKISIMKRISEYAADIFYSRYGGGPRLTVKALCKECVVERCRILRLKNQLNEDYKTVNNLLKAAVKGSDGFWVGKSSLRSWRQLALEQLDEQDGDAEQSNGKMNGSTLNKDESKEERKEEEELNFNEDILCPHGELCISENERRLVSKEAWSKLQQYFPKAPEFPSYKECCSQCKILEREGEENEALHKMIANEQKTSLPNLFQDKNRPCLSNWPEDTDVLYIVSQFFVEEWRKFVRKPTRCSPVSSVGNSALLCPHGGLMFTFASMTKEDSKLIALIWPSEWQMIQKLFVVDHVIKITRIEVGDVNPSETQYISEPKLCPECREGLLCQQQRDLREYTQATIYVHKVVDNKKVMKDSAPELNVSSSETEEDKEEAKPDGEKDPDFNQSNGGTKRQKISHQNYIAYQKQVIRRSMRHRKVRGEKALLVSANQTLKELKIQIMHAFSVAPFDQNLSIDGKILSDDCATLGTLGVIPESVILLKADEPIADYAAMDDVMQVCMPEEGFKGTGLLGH
Procedure, shortened: as §1

USP5 = target: T4, USP5 (UniProt P45974)
T4 sequence (whole entry): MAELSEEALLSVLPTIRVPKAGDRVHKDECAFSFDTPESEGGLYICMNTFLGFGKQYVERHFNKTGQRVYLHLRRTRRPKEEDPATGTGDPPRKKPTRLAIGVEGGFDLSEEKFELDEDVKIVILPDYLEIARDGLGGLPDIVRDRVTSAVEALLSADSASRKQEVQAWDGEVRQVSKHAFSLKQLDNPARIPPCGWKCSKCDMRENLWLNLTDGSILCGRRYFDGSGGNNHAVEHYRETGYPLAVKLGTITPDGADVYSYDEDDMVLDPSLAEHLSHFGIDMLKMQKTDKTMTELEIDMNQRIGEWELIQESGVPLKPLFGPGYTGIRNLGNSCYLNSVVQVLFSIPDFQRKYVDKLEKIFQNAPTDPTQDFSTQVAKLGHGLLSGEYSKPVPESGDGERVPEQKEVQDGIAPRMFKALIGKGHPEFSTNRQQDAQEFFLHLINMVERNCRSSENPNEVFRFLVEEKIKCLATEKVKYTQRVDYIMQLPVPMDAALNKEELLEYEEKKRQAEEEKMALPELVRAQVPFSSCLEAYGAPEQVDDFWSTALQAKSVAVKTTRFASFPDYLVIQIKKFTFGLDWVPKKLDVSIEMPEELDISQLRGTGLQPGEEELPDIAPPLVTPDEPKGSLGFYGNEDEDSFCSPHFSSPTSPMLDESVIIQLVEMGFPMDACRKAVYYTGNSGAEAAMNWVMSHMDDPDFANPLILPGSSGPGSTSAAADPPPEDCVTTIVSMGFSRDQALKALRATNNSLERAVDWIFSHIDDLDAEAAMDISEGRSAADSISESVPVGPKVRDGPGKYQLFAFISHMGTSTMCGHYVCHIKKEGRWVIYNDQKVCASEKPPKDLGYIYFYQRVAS
Procedure, shortened: as §1

USP54 = USP54 (UniProt Q70EL1)
Procedure, shortened: as §1

USP7 = USP7 (UniProt Q93009)
Procedure, shortened: as §1

USP8 = target: T5, USP8 (UniProt P40818)
T5 sequence (whole entry): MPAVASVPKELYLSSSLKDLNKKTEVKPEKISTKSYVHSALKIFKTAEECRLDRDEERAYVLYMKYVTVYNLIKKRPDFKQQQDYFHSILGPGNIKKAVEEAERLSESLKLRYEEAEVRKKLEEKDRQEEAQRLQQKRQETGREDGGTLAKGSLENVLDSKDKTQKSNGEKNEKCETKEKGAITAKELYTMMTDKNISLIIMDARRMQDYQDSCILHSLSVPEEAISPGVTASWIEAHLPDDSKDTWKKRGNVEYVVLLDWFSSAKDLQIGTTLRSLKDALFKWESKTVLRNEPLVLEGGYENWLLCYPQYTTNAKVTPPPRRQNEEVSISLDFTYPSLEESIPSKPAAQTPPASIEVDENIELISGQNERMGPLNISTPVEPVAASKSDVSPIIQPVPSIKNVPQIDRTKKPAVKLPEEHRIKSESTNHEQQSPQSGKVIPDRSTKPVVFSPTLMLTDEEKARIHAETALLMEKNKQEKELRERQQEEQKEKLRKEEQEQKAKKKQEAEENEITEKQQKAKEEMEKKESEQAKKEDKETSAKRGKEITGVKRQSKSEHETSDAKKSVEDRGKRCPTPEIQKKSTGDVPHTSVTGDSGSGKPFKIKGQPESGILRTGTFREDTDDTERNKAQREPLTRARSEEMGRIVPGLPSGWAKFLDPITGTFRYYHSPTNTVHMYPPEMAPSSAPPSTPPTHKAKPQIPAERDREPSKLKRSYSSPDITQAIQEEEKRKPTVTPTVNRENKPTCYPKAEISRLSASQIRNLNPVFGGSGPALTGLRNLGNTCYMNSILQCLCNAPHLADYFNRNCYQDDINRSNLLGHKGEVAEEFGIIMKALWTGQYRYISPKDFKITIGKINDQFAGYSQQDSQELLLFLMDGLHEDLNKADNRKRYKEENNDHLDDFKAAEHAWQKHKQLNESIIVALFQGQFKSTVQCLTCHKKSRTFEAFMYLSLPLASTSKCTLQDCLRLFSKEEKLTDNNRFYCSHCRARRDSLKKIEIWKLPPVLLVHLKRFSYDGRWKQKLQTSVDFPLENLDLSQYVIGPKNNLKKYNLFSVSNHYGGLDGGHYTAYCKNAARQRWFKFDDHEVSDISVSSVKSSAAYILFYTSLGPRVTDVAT
Procedure, shortened: as §1

USP9X = USP9X (UniProt Q93008)
Procedure, shortened: as §1

UniProt O00487 = target: UniProt O00487
Procedure, shortened: as §1

Measured: log2 ratio of Biotin-Ahx-Ub-VS probe labelling

Sequence of UniProt O00487 (O00487 whole entry): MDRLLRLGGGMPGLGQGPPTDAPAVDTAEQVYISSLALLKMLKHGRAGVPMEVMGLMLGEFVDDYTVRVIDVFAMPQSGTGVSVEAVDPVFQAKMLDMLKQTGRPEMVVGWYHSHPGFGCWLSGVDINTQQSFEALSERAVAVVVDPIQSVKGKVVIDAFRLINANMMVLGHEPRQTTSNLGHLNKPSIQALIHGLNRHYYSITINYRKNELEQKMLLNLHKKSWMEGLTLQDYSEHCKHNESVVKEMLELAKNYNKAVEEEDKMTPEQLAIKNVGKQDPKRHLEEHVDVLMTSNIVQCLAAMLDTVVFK
Sequence of USP46 (P62068 whole entry): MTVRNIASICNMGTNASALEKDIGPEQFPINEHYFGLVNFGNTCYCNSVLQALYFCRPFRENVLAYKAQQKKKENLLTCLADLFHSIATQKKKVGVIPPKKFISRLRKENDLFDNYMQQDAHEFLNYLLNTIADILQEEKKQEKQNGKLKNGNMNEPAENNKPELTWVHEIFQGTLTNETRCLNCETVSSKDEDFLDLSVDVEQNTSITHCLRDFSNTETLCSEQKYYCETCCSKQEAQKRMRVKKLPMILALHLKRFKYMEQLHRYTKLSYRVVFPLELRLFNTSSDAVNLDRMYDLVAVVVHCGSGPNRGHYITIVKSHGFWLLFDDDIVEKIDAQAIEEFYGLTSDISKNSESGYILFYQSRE
Sequence of USP54 (Q70EL1 whole entry): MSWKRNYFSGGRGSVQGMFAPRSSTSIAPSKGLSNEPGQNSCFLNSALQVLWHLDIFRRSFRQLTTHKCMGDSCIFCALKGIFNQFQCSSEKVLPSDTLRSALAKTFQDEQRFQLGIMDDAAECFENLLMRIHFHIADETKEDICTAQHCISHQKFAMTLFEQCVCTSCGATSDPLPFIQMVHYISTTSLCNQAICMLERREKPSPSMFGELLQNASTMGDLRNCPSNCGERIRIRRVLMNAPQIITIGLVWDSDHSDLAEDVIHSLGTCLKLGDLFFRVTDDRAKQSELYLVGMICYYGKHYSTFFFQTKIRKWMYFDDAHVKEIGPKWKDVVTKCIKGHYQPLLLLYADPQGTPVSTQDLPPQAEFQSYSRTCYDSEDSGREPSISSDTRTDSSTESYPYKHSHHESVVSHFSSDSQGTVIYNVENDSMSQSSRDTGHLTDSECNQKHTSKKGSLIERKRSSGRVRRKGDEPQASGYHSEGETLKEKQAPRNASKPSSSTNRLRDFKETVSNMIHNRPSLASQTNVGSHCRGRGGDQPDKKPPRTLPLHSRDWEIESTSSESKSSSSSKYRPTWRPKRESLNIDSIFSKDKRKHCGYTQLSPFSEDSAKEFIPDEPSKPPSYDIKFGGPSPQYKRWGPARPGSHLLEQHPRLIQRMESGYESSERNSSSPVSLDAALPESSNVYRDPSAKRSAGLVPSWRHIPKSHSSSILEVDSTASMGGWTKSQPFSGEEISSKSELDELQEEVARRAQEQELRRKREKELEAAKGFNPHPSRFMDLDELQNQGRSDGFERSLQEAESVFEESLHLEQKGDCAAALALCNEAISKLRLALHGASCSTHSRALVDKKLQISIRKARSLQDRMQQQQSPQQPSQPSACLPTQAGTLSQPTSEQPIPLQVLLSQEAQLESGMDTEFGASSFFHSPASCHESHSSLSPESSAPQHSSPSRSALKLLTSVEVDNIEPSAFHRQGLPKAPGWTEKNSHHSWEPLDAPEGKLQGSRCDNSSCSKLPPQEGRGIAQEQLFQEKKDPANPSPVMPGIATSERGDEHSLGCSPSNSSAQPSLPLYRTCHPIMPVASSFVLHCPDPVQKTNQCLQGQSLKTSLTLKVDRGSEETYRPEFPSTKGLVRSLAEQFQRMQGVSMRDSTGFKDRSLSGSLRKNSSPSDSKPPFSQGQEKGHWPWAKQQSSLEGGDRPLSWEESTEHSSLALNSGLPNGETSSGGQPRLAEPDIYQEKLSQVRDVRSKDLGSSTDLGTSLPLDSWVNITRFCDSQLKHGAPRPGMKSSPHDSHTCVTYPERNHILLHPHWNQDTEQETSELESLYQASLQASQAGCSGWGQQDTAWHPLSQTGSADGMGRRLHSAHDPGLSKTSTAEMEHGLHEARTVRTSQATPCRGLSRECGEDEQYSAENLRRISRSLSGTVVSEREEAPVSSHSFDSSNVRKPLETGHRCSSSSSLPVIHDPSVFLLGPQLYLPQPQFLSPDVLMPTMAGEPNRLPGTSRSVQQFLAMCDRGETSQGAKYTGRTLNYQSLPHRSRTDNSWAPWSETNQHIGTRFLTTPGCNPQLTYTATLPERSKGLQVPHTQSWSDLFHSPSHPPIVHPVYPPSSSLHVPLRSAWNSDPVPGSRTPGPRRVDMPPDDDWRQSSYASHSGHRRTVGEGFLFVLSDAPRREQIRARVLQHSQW
Sequence of USP9X (Q93008 whole entry): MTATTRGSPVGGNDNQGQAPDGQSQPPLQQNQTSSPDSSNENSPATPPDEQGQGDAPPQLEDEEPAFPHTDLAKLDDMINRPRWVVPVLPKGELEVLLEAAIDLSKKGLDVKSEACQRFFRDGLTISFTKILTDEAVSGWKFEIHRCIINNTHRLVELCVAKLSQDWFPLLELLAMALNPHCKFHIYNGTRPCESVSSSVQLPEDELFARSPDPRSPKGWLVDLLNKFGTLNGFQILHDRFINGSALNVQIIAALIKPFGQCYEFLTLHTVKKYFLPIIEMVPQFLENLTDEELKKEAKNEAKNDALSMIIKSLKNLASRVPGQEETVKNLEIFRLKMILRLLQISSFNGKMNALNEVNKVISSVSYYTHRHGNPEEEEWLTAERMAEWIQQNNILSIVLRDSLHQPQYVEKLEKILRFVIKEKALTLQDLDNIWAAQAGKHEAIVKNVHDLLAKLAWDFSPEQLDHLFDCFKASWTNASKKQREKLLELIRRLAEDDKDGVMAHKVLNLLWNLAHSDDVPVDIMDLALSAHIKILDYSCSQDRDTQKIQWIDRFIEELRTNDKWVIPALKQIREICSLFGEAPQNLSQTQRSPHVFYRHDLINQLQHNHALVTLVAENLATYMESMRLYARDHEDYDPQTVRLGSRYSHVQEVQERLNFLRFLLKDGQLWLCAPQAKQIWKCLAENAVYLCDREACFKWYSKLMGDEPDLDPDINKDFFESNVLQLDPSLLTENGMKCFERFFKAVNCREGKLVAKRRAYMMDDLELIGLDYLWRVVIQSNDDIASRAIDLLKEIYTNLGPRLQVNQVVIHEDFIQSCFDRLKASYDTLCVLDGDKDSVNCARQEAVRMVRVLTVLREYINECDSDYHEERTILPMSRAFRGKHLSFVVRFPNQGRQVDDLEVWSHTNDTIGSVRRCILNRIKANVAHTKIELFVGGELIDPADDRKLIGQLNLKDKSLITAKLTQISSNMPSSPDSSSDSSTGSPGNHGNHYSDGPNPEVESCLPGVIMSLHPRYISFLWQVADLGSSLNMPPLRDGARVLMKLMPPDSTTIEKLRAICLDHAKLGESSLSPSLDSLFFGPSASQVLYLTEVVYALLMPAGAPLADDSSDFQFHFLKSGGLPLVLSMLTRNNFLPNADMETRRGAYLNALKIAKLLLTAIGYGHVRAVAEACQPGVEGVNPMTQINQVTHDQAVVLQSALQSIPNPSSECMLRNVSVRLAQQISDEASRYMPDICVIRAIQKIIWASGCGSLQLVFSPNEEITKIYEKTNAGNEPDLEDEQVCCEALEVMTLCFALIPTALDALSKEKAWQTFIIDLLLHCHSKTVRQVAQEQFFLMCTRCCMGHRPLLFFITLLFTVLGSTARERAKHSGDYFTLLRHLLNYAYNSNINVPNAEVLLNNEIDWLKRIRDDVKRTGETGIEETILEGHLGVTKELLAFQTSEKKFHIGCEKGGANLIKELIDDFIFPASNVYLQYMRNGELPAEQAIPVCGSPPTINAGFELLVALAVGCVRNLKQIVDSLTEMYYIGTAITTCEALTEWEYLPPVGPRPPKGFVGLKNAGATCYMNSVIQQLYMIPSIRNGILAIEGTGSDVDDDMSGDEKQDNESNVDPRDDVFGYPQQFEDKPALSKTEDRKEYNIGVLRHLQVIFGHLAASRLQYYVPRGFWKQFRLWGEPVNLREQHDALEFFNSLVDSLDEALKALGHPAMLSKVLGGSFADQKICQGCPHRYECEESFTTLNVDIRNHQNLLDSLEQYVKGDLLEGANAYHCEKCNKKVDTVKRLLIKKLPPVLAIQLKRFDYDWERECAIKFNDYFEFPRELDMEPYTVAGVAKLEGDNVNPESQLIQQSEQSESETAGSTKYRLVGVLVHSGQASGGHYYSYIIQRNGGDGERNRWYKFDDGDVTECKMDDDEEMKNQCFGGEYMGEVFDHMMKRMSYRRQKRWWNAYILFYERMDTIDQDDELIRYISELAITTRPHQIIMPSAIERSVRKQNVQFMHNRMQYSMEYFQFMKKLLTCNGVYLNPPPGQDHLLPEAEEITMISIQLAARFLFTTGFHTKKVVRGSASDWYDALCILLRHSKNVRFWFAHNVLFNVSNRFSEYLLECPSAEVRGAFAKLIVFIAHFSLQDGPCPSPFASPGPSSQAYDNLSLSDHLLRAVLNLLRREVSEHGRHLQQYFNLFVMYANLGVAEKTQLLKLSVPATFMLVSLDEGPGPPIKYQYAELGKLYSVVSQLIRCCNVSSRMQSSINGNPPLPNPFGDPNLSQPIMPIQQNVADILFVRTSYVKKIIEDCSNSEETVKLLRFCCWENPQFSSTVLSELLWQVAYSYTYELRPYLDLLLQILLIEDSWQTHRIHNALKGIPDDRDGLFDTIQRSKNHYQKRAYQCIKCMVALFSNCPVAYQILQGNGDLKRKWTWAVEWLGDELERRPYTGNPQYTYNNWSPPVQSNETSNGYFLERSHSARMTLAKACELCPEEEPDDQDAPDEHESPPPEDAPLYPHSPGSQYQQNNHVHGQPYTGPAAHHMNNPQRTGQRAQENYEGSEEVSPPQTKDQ

O=C(CCl)N[C@H]1CCS(=O)(=O)c2ccccc21
inactive: USP42 0.186 | USP46 0.0271 | USP47 -0.0612 | USP48 -0.022 | USP5 -0.472 | USP54 -0.274 | USP7 -0.346 | USP8 -0.0621 | USP9X -0.14 | UniProt O00487 -0.0201
